# Source: PubChem
# CD40 NFkB inh = CD40 pathway inhibition in BL2 cells. 83,000 compounds, 0.94% hits. AID 1053188. BL2 NF-kB luciferase reporter, CD40L-induced, 4 h. inhibition, % at 10 µM;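 active means mean inhibition of at least 50% with a set share of replicates also reaching that level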;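 further: 0% = neutral control wells and 100% = IKK inhibitor VII at 50 µM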
# Numbers without * were called inactive; [ ] = another dose, or the depositor's remark. The entries come from a sample that favours hits as a whole.
SMILES,CD40 NFkB inh
C[C@H](CO)N1C[C@H](C)[C@@H](CN(C)Cc2ccc3c(c2)OCO3)Oc2ccc(NC(=O)Nc3ccc(C(F)(F)F)cc3)cc2C1=O,13
C[C@@H]1CN([C@H](C)CO)C(=O)c2c(c3ccccc3n2C)-c2ccccc2CO[C@H]1CN(C)Cc1cccc(O)c1,9
Cn1c(=O)c2[nH]c(SCCN3CCCCC3)nc2n(C)c1=S,7
CC(=O)Nc1ccc(C(=O)OCCC(C)C)cc1,-71
CCCCCC(=O)Nc1cccc2ccccc12,-13
Cc1[nH]c2ccccc2c1C(c1ccccn1)N1CCC(C(N)=O)CC1 (centres undefined),62*
c1ccc(Oc2cccc3cccnc23)nc1,12
O=C(NCC(c1ccco1)N1CCN(c2ccc(F)cc2)CC1)c1cccs1 (centres undefined),-2
FC(F)(F)c1cc(Cl)c2nnc(C(F)(F)Cl)n2c1,8
N#C[C@@H]1[C@H](c2ccccc2-c2ccccc2F)[C@@H](CO)N1C(=O)c1cccc(F)c1,4[25 µM]
CCOCCCNC(=S)N1CCCN(c2nc3cc(C)ccc3cc2C#N)CC1,0
COc1ccc2c3c(n(C)c2c1)[C@@H](CO)N(C(=O)Nc1ccc(F)cc1)CC31CCN(C(=O)Nc2c(C)noc2C)CC1,18[25 µM]
O=C(C[C@@H]1CC[C@@H]2[C@H](COC[C@H](O)CN2C(=O)c2ccc(F)cc2)O1)N1CCCCC1,-2[25 µM]
COc1ccccc1N1C(=O)C2CC(C)=C(C)CC2C1=O (centres undefined),-5
COc1ccccc1N(CC(=O)N(CC(C)C)CC(C)C)S(=O)(=O)c1cccs1,14
CC(=O)Nc1ccc2c(c1)-c1ccc(F)cc1C2,-6
C[C@]12CCC3C(CC=C4C[C@@H](O)CC[C@@]43C)C1CCC2[C@]1(C)CCC(=O)O1 (some centres undefined),-7
O=C(CCNC(=O)C1CCN(S(=O)(=O)c2ccc(F)cc2)CC1)Nc1nccs1,5
CCS(=O)(=O)Nc1ccc2c(c1)C(=O)N(C)[C@H]1CC[C@H](CC(=O)N[C@H]3CCN(Cc4ccccc4)C3)O[C@H]1CO2,-17[25 µM]
O=C(Cn1ncc(Cl)c(Cl)c1=O)c1ccc2c(c1)OCCO2,98*
O=C(NCC[C@H]1CC[C@H](NS(=O)(=O)c2cccc(F)c2)[C@@H](CO)O1)C1CCCC1,6
CC(=O)NCc1nnc2c3ccccc3c(-c3ccccc3)nn12,16
O=C(c1ccccc1)C1CCN(c2ncccc2[N+](=O)[O-])CC1,-2
N#C[C@H]1N[C@H](CO)[C@H]1c1ccc(C#Cc2ccc(F)cc2)cc1,4[25 µM]
CCCNC(=O)C[C@H]1C[C@@H]2c3cc(NC(=O)NC4CCCC4)ccc3O[C@@H]2[C@H](CO)O1,2
SMILES,CD40 NFkB inh
O=C(CC(=O)Nc1ccccn1)Nc1ccccn1,8
COC(=O)c1cnc2c(c(C)nn2C)c1OC,13
N#C[C@H]1[C@@H](c2ccccc2)[C@H](CO)N1C(=O)c1cccnc1,2
O=C(NCCc1ccccc1)c1cnc2n(c1=O)CCS2,-65
CCOc1ccc(S(=O)(=O)N2CCCCC2)cc1NC(=O)C1CSC2(C)CCC(=O)N12 (centres undefined),-21
COc1ccc(C(=O)Nc2ccc3ccccc3n2)c(OC)c1OC,51*
C/C=C/c1ccc(C2[C@@H]3CN(C(=O)Nc4ccccc4F)C[C@H]2N3)cc1 (some centres undefined),-4[25 µM]
O=C(CN1CCCC1)N1c2ccccc2Sc2ccccc21,1
O=C1CCCN1c1ccc(S(=O)(=O)N2CCC(c3ccccc3)CC2)cc1,9
Cc1cc(Sc2nnc(/N=C/N(C)C)s2)c2ccccc2n1,84*
Cc1ccccc1S(=O)(=O)N1[C@@H]2CNC[C@H]1[C@@H]2c1ccc(-c2ccc(C#N)cc2)cc1,8[25 µM]
CC1CCCCN1C(=O)c1ccc(C(=O)N2CCCCC2C)cc1 (centres undefined),5
C[C@@H]1CN([C@@H](C)CO)C(=O)c2c(c3ccccc3n2C)-c2ccccc2CO[C@@H]1CN(C)C(=O)Nc1ccccc1C(F)(F)F,55*[25 µM]
CC12CN3CC(C)(CN(C1)C3c1ccc3c(c1)OCO3)C2=O (centres undefined),36*
CC(Oc1ccc(-c2ccccc2)cc1)C(=O)N1CCOCC1 (centres undefined),-11
COc1ccc2c3c(n(C)c2c1)[C@H](CO)N(C(=O)Nc1ccc(F)cc1)CC31CCN(C(=O)Nc2ccc(F)cc2F)CC1,68*[25 µM]
COc1ccc2c3c([nH]c2c1)[C@@H](CO)N(C)CC31CCN(C(=O)c2ccccc2F)CC1,5[25 µM]
C[C@H]1CN([C@@H](C)CO)C(=O)c2c(c3ccccc3n2C)-c2ccccc2CO[C@H]1CN(C)Cc1cccc(C(F)(F)F)c1,10[25 µM]
N#C[C@H]1[C@@H](c2ccc(C#Cc3cccc(F)c3)cc2)[C@H](CO)N1C(=O)C1CC1,-1
COc1cc(C(=O)NNC(=O)/C=C/c2ccccc2)cc(OC)c1OC,-9
CCN(CC)c1ccc2nc3ccc(N)cc3[n+](-c3ccccc3)c2c1,88*
O=C(CNC(=O)C(c1ccccc1)c1ccccc1)OCC(=O)c1cccs1,0
COc1ccc(CN(C)C[C@H]2OCCCC[C@H](C)Oc3ccc(NC(=O)C4CCCCC4)cc3C(=O)N([C@@H](C)CO)C[C@@H]2C)cc1,-5[25 µM]
Cc1nnnn1/C(=C\c1ccccc1)C(=O)OCC(=O)NC1CCCCC1,48
COc1ccc2c3c([nH]c2c1)[C@H](CO)N(C(=O)Nc1cccc(F)c1)CC31CCN(S(=O)(=O)c2cccc(C)c2)CC1,80*[25 µM]
SMILES,CD40 NFkB inh
COc1cc2ccccc2cc1C(=O)Nc1ccc(N2CCN(C)CC2)cc1,-117
Cc1cc(S(=O)(=O)N2CCOCC2)c(C)s1,12
CCN(CC)c1cc(Cl)nc(N)n1,6
COC(=O)CCC(=O)Nc1nccs1,6
COc1cc2c(cc1NC(=O)CSc1ccc(C)cc1)oc1ccccc12,5
O=C1C=C(NCCc2cc(Br)c(O)c(Br)c2)C(=O)c2ncccc21,32
O=C(NCc1ccccn1)c1cc(-c2ccccc2)on1,-24
COc1cccc2sc(N3CCN(C(=O)c4ccc([N+](=O)[O-])o4)CC3)nc12,76*
Cc1ccc(OCc2cc(C(=O)N3CCc4sccc4C3)no2)cc1C,38*
CCOc1ccccc1C=NN1CCCCCC1,7
Cc1ccccc1S(=O)(=O)NCC[C@@H]1CC[C@H](NC(=O)C2CCCC2)[C@H](CO)O1,0
CCCC(=O)Nc1cc(-c2nn(C)c(=O)c3ccccc23)ccc1N1CCCCC1,1
COc1ccc(S(=O)(=O)Nc2ccc3c(c2)C(=O)N([C@H](C)CO)C[C@@H](C)[C@H](CN(C)C(=O)Nc2ccc(C(F)(F)F)cc2)OCCCC[C@@H](C)O3)cc1,5
COC(=O)CSC(=S)N1CCCC(C)C1 (centres undefined),1
CCNC1=C(Cl)C(=O)c2ccccc2C1=O,-25
Cc1sc2nc(-c3ccco3)oc(=O)c2c1C,-31
Cc1cc(C(=O)COC(=O)c2cccn2C)c(C)n1Cc1ccco1,57*
Cc1noc(C)c1S(=O)(=O)Nc1ccc2c(c1)C(=O)N([C@H](C)CO)C[C@H](C)[C@@H](CN(C)C(=O)Nc1cccc3ccccc13)OCCCC[C@@H](C)O2,0[25 µM]
COc1ccc2oc(C(=O)OCC(=O)Nc3ccc(OC)c(S(N)(=O)=O)c3)c(C)c2c1,-8
O=C(Nc1ccccc1N1CCOCC1)C1(c2ccc(Cl)cc2)CCC1,8
COc1ccc2c3c([nH]c2c1)[C@H](CO)N(C(=O)Nc1ccc(F)cc1)CC31CN(S(=O)(=O)c2ccc(C)cc2)C1,18[25 µM]
CC(=O)OCC=C1CCC2C3CCC4=CC(=O)CCC4(C)C3C(O)CC12C (centres undefined),7
Cc1ccc(NC(=O)c2cc(-c3ccccc3)nn2-c2ccccc2)cc1,-3
CN1C(=O)N(C)C2(CC1(C)C)CC(C)(C)N(C)C(=O)N2C,5
CCOC(=O)Cn1cnc2sc3c(c2c1=O)CCC3,56*
SMILES,CD40 NFkB inh
Cc1ccc2nc(N(CCN3CCOCC3)C(=O)CCS(=O)(=O)c3ccccc3)sc2c1,-33
CCCNC(=O)N1C[C@@H]2[C@H](c3ccccc31)[C@@H](CO)N2CC1CCCC1,2[25 µM]
c1ccc2nc(-c3nc4ccccc4o3)ccc2c1,82*
OC(COCCC12CC3CC(CC(C3)C1)C2)CN1CCCC1 (centres undefined),11
O=C(Nc1ccc(S(=O)(=O)N2CCCC2)cc1)c1ccc(OCC2CCCO2)cc1 (centres undefined),24
COc1ccccc1S(=O)(=O)N1[C@@H]2CNC[C@H]1C2c1ccc(/C=C/c2ccccc2)cc1 (some centres undefined),14[25 µM]
